± gives the standard deviation of the averaged measurements. Over roughly 25,000 sequences, “ln(normalized median fluorescence intensity)” has its median near 8.6; the highest 2% begin near 10. The list comes from a sample in which the highest values are over-represented; it also holds similar and randomly drawn sequences.
Tested on: PfAP2-EXP AP2 domain (GST-tagged)
Assay: gcPBM binding intensity (ln(normalized median fluorescence intensity)); higher = stronger DNA binding
Method in brief: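 For binding intensity, the highest Masliner-normalised natural-log median intensity across replicate spots of either probe orientation was taken. Protein bound to the array was stained with Alexa488 anti-GST antibody and scanned at 488 nm. The protein, GST-tagged P. falciparum DNA-binding domains from E. coli at about 25 μg on average, had been applied for 1 h to an Agilent 4 × 180k array of primer-extended double-stranded 36-bp intergenic genomic probes and negative controls.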

Row | Sequence | gcPBM binding intensity (ln)
1 | ATTCTACACAGACATACACACATATATATATATATA [CACACA_site5826] | 10.2 ± 0.4
2 | ATCAAAAATGTTATATATATATATATATATATATAT [TGCATGCA_negctrl_site71] | 10.2 ± 0.45
3 | ACAAAAATATTATATTGTACATTATTAGTTCATATT [XGTACX_site6750] | 8.5 ± 0.3
4 | TTGTGTACATATTAAGTGCATATATATATATATATA | 10.4 ± 0.33
5 | TAATTGATTCTTCACCGTACTCACACATATATATAT [XGTACX_site6530] | 9.61 ± 0.14
6 | TTACATATGGTTAGTAGTACATATATAAATGTAAAT [XGTACX_site7206] | 8.62 ± 0.47
7 | TTCAAAAGATATATCGTGCACATATATATGATGAAA | 9.35 ± 0.62
8 | TATTCCTAATTTAAAAGTACATATATATATATATAT [XGTACX_site3008] | 10.2 ± 0.54
9 | AATCTTAAAAATATATGTACTAAAAAAAAAAAAAAT [XGTACX_site6195] | 8.37 ± 0.47
10 | TCCTTATAAAAATACACACAAACTTTAATTAAAACA [CACACA_site3730] | 8.45 ± 0.58
11 | GGATTCAAAAAAAAAAATAAAAGTAAATAATAAATA [TGCATGCA_negctrl_site348] | 8.27 ± 0.42
12 | GAAAAAAGAAATTAAACATGCATCTGCAAATTTAAA [TGCATGCA_site974] | 8.34 ± 0.42
13 | TCTGGATTGGATTACAAGAAAATAAAATATAAAATA [CACACA_negctrl_site122] | 8.38 ± 0.4
14 | GAACATACTCAAATAGCACACACATAAATAAAAATG [CACACA_site9283] | 8.89 ± 0.56
15 | ATATATATAAATATATGTACATAAATATATTTGTAA [XGTACX_site6715] | 8.47 ± 0.42
16 | TACTTATTGTGATACTTATATTATTTTATGATTAAA [XGTACX_negctrl_site353] | 8.36 ± 0.39
17 | GAGGTCTTTTTTAATGTGCACATATATATATATATA | 10.3 ± 0.25
18 | AATACTATTATTATTGCACACTTATTATCCCTCGGA [CACACA_site4262] | 8.65 ± 0.28
19 | TTTTTTTTTTTTTTTTTTTATGTATACATATTTATA [TGCATGCA_negctrl_site234] | 8.28 ± 0.43
20 | ATAATCATAAAATAAACACACATATATAAATATATT [CACACA_site276] | 8.27 ± 0.47

Row | Sequence | gcPBM binding intensity (ln)
21 | GCCATAAAAATATATACACACATAAAAAAAAATTAT [CACACA_site1176] | 8.36 ± 0.53
22 | TTACGATTATACAAAAGTACATGTATTACACAATAT [XGTACX_site5138] | 8.6 ± 0.33
23 | ATTATATAGAATTGTACATGCGAATTGTATAACGAT [TGCATGCA_site125] | 9.31 ± 0.57
24 | AACATAACAAAAAAAAAAAAAAATATATATATATAT [TGCATGCA_negctrl_site370] | 10.2 ± 0.41
25 | AAGTTTTTTTCTTTTTTTCTCTCTTTTTTTTTTTTT [XGTACX_negctrl_site613] | 8.19 ± 0.51
26 | AACCAAATTTCACCATGTACATATTGATAAATATAT [XGTACX_site1374] | 8.7 ± 0.34
27 | ATCAAAGATAAATTTACACACATATAAATATAAATA [CACACA_site7409] | 8.44 ± 0.56
28 | TACAATTCGTAATACACACACATATATATATATATT [CACACA_site3751] | 8.62 ± 0.36
29 | GTACAAAAAAAAATAAAATACATATATATATATATA [GTGCAC_negctrl_site364] | 10.1 ± 0.41
30 | TTTGTGTAAAGAATCAGTACATATAATATATATATA [XGTACX_site1972] | 9.34 ± 0.33
31 | TATAACATAGGACACACACACATACATACACAAAAA [CACACA_site5062] | 8.94 ± 0.35
32 | TAAAAAATAAAATACACACACATATATATATATATA [CACACA_site1323] | 10.2 ± 0.64
33 | AAAAAATGTTAAAAAAGTACTTTCTTTATTTAATAA [XGTACX_site2908] | 8.07 ± 0.4
34 | CATATATATTTTATATGTACATATATATTTTATATA [XGTACX_site8665] | 8.45 ± 0.25
35 | ATGAAGATTTAAAAATGTACATATGATCTATGTCCT [XGTACX_site8409] | 8.38 ± 0.36
36 | TTTTTCAGAAAAGAAACACACATATAAATATTTATA [CACACA_site7170] | 8.47 ± 0.46
37 | TACATACATAAACACACACACACATATATATATATA [CACACA_site8953] | 10.1 ± 0.35
38 | ATATTTTTTTTTTTATGTACTTATTTATAATTATTT [XGTACX_site5279] | 8.67 ± 0.37
39 | CATTATTATTAACATACACACGTGTTATATACCCCC [CACACA_site9365] | 10.2 ± 0.41
40 | ATTCTACACCCACATACACACATATATATATATATA [CACACA_site3426] | 10.2 ± 0.26

Row | Sequence | gcPBM binding intensity (ln)
41 | AACACACACATATATATATATATATATATATATATA [GTGCAC_negctrl_site573] | 10 ± 0.47
42 | TTTTTTCTTTTTTTTTGTACATATAATATTTATGTT [XGTACX_site302] | 8.62 ± 0.4
43 | TATTCATGCATATACACACACATATATTTATATTTT [CACACA_site7786] | 8.77 ± 0.35
44 | AGAGGGGAAAACATGATGCACTAGTATAACCAAGAA | 9.22 ± 0.34
45 | CATATATACGCATACACACACACACCCACACCCACA [CACACA_site1725] | 8.79 ± 0.52
46 | TTTTATTCCTATTTATTTATATTTTTGTCTTATATC [CACACA_negctrl_site125] | 8.8 ± 0.43
47 | AAAAATTTATTTTTAGGTACACAATTGAATTATTTA [XGTACX_site7008] | 8.16 ± 0.27
48 | TCGAACATTAACATAACACACATATATATATATATA [CACACA_site2900] | 10.2 ± 0.32
49 | TTTTAAATAATTCGTAATTATAATTATGGAAAAAAG [CACACA_negctrl_site152] | 8.43 ± 0.48
50 | TATAAAATAAATAACAAAAAAAATAAAATAAAAATA [TGCATGCA_negctrl_site297] | 8.47 ± 0.47
51 | TAAAAAATTAATAAAGTGCATAAATATTACAATATT | 8.32 ± 0.18
52 | ATATATATATATATATGTACATATGTCAACTGTCTA [XGTACX_site8636] | 10.3
53 | ATACATACATACATACGTACATATGTATATATATAT [XGTACX_site8498] | 9.7 ± 0.19
54 | GTATATAATTTATATTGTACGCATATTATTATCATT [XGTACX_site7277] | 8.57 ± 0.25
55 | TTACAACAGAATGGTATTTTTTTATTTTAAAGAAAA [TGCATGCA_negctrl_site230] | 8.04 ± 0.38
56 | ATTTTTAATCATTTACAACCTAGTGATTATACAAAT [CACACA_negctrl_site1089] | 8.51 ± 0.35
57 | AAAAAAAAAAAAAAAACACACACATATATATATATA [CACACA_site8571] | 10.1 ± 0.21
58 | ACACATAAATGAATAAATAAATAAATATAAATATAA [CACACA_negctrl_site1784] | 8.36 ± 0.29
59 | GATAAAATGGATGGATGTACATTATTTCCATATAAT [XGTACX_site7781] | 8.55 ± 0.5
60 | AAAATTAAATTATAAGCACACACATATATATATATA [CACACA_site9105] | 10.2 ± 0.52
